Only some compounds are listed: those with a hit (about 3% of all), similar ones and a draw of the others.
SARS PLP yeast: SARS-CoV PLP inhibition in yeast | S. cerevisiae expressing SARS-CoV PLpro, growth rescue | Potency, µM (highest dose often 32.9 µM), most hits filed as activators | 330,000 tested, 0.19% active | AID 485353; calls by dose curve; further: nearly all actives have a fitted effect of over 55% in size
Sm TGR block: inhibitors of Schistosoma mansoni thioredoxin glutathione reductase. Q962Y6. purified TGR, DTNB reduction, TNB absorbance 405 nm. Potency, µM (series often up to 114 µM), usual class: inhibitors. 360,000 tested, 3% active; active means well fitted inhibition curve with a large enough effect; inconclusive means small, poorly fitted or top-dose-only effect; inactive means no such curve, though single readings can be large or run the other way; further: nearly all actives have a fitted effect of over 60% in size
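TGR 20 nM + NADPH 100 uM (dispensed conc.), cpd preinc 15 min RT; start with NADPH (500 uM addition) then DTNB (15 mM addition). Kinetic TNB absorbance, 405 nm filter. Four-parameter Hill fit across titration.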
A number is an active result; n = inactive; u = inconclusive; x = no result given; [ ] = another dose, or the depositor's remark.

SMILES | SARS PLP yeast | Sm TGR block
Cc1cc(C(F)F)nn1CC(=O)NC1CCCC1 | n | n
CCC(c1nnnn1CC1CCCO1)N(CCCO)Cc1cc2cccc(C)c2[nH]c1=O (stereo not drawn) | n | n
CCCNC(=O)c1cccc(S(=O)(=O)N2CC3(C)CC2CC(C)(C)C3)c1 (stereo not drawn) | n | n
CN1C(=O)N(CC(=O)N2CCN(S(=O)(=O)c3ccc4c(c3)CCC4)CC2)C(=O)C12CCCCC2 | n | n
O=C(O)CCCCCNC(=O)/C=C/c1ccco1 | n | n
COc1ccccc1NC(=O)c1c(NCc2ccc(C)o2)sc2c1CCCCC2 | x | 2µM
Cc1cccc2cc(C3CC(c4ccco4)=NN3S(=O)(=O)c3ccccc3)c(Cl)nc12 (stereo not drawn) | n | n
CCc1ccc2nc(N3CCN(C(=O)c4ccccc4)CC3)sc2c1 | x | n
COc1ccccc1C(=O)N/C(=C/c1ccccc1)C(=O)Nc1ccc(C(=O)O)cc1 | n | n
COC(=O)c1sc2cccc(F)c2c1S(=O)(=O)Nc1ccc(N(C)C)cc1 | x | n
O=C(c1ccco1)N1CCN(Cc2csc(-c3ccccc3Cl)n2)CC1 | n | 50µM
O=C1C2C3C=CC(C3)C2C(=O)N1c1ccc2ccccc2c1 (stereo not drawn) | n | n
COc1ccc(C(NC(=O)c2ccco2)c2ccc(OC)c(OC)c2)cc1OC | n | n
O=C1CC(N2CCC(c3nc4ccccc4o3)CC2)C(=O)N1Cc1cccs1 (stereo not drawn) | n | 50µM
O=C(Nc1ccc(Nc2ccccc2)cc1)C(Cl)Cl | n | n
O=C(CSc1nc2ccccc2nc1Cc1ccccc1F)Nc1cccc(C(F)(F)F)c1 | x | 79µM
CCOC(=O)N1CCC(Nc2c(-c3ccc(C)cc3)c(=O)c2=O)CC1 | n | n
Cc1cccc(-c2nc(Cn3c(SCc4cc(C)ccc4C)nc4ccncc43)c(C)o2)c1 | x | 79.4µM
Cn1c(N)c(C(=O)COC(=O)CCCc2c[nH]c3ccccc23)c(=O)n(C)c1=O | n | n[11.4 µM]
O=C(c1ccccc1)C(CCC(CN1CCOCC1)C(=O)c1ccccc1)CN1CCOCC1 (stereo not drawn) | n | 8.9µM
Oc1c(C(c2cccs2)N2CCN(c3ccccc3)CC2)ccc2cccnc12 (stereo not drawn) | x | 0.71µM
COc1ccccc1NC(=O)C1=C(C)Nc2nc(SCc3ccccc3Cl)nn2C1c1ccccn1 (stereo not drawn) | x | n
COc1cccc(C(=O)Nc2cccc(C(=O)OCc3cc(=O)n4c5c(sc4n3)CCCC5)c2)c1 | x | n
CN(CCC#N)C(=O)CSc1nnc(-c2ccco2)n1N | n | n
O=C(N/N=C/c1ccncc1)c1cnccn1 | n | n
SMILES | SARS PLP yeast | Sm TGR block
CCOC(=O)[C@H]1[C@H]2COc3ccc(Cl)cc3[C@@H]2N2C(=O)CN(Cc3ccccc3)C(=O)[C@@]12C | 8.9µM | n
O=C(NCc1cccnc1)Nc1cc(Cl)cc(Cl)c1 | n | n
CCOc1ccccc1NC(=O)c1c(NC(=O)Cc2ccc(OC)cc2)sc2c1CCC2 | x | n
Cc1ccc(CNC(=O)Cn2cc(C(=O)c3ccc(Cl)cc3)c(=O)c3ccc(C)nc32)cc1 | x | n
CCOc1ccc(/C=C(\C#N)c2nc(-c3cc4ccccc4oc3=O)cs2)c(OCC)c1 | x | n
Cc1ccc(CCNC(=O)c2ccc3c(c2)N(Cc2cccc(Cl)c2)C(=O)c2ccccc2S3(=O)=O)cc1 | x | n
COc1ccc(S(=O)(=O)N2CCN(C3CCN(Cc4ccccc4)CC3)CC2)cc1 | n | 50µM
COC(C(=O)Nc1ccc(S(=O)(=O)Nc2ccc(F)cc2)cc1)c1ccccc1 (stereo not drawn) | n | n
Cc1ccc(CNC(=O)c2cc(=O)c3cc(C)cc(C)c3o2)cc1 | x | n
Cc1oc(-c2ccc(Cl)cc2)cc1-c1nn2c(-c3ccoc3C)nnc2s1 | n | 22.4µM
Cc1[nH]c2ccc(Br)cc2c1CCNC(=O)c1cc2ccccc2oc1=O | x | n
COc1cccc(CN2CCN(Cc3ccc(O)c(OC)c3)CC2CCO)c1 (stereo not drawn) | n | 35µM
COCCNP(=O)(c1ccccc1)c1nc2ccccc2s1 (stereo not drawn) | n | n
COc1ccc(Cn2c(C(=O)O)c(CNCc3ccc(SC)cc3)c3ccc(OC)cc32)cc1 | x | n
Cc1ccc(C)c(CN2C(=O)c3ccccc3Sc3ccc(C(=O)NCc4ccc5c(c4)OCO5)cc32)c1 | x | n
COc1cccc(OCc2cc(C3Nc4ccccc4C(=O)N3Cc3ccco3)ccc2OC)c1 (stereo not drawn) | n | 18µM
CCOc1ccc(NC(=O)CC2C(=O)OCCN2CC)cc1 (stereo not drawn) | x | 11.2µM
COc1ccc(CNC(=O)C2CCN(c3nnc(-n4cccc4CNc4ccc(C)cc4)s3)CC2)c(OC)c1 | x | n
CCC(CNc1cc(OC)cc2cccnc12)NC1CCCCC1 (stereo not drawn) | n | n
CCOc1ccc(C(NC(C)=O)c2ccc(OC)c(OC)c2)cc1 (stereo not drawn) | n | n
CCN(CC)Cc1c(O)ccc2c1O/C(=C\C=C\c1ccccc1)C2=O | n | u
COc1cc(OC)c(OC)cc1/C=N/Nc1ccc(Cl)nn1 | n | n
CC(=O)Nc1cccc(NS(=O)(=O)c2ccccc2[N+](=O)[O-])c1 | n | n
COc1ccccc1NC(=S)NC(=O)CC(C)C | n | 28µM
CCOc1ccccc1N/C(=C(/C(Cl)=C(Cl)Cl)[N+](=O)[O-])n1cncn1 | n | 6.3µM
SMILES | SARS PLP yeast | Sm TGR block
O=C(CCNS(=O)(=O)c1ccc2c(c1)CCN2C(=O)C1CC1)Nc1ccc(F)cc1F | x | n
CC(=O)c1ccc(NC(=O)c2cn(-c3ccccc3)nc2-c2ccc(Br)cc2)cc1 | x | n
Cc1nnc(SCC2=C(C(=O)O)N3C(=O)C(NC(=O)Cn4nc(C(F)F)cc4C)C3SC2)s1 (stereo not drawn) | n | 40µM
Cc1ccc(NC(=O)CN2C(=O)CCc3cc(S(=O)(=O)N4CCOCC4)ccc32)cc1N(C)C | x | n
CC(=O)c1sc2c(c1C)c(=O)n(-c1ccc(Cl)cc1)c(=O)n2Cc1ccc(Cl)cc1 | x | n
O=C(NCc1ccco1)C1CCN(c2nc3ccccc3n2Cc2ccccc2F)CC1 | n | 45µM
S=c1[nH]nc(-c2cc(-c3ccccc3)n[nH]2)n1/N=C/C=C/c1ccco1 | n | 11µM
O=C1ON=C(c2ccc(Cl)c([N+](=O)[O-])c2)/C1=C/c1cccc([N+](=O)[O-])c1O | n | n
O=C(Nc1cc(Cl)ccc1Cl)c1cc(S(=O)(=O)N2CCc3ccccc3C2)ccc1F | x | n
CSc1nnc(NC(=O)c2nc(S(=O)(=O)Cc3cccc(C)c3)ncc2Cl)s1 | n | 20µM
CCOc1ccc(NC(=O)Cn2ncc3c2-c2cc(C)ccc2OC3)cc1 | x | n
Cc1cc(/C=C2\C(=O)NC(=O)N(c3ccc(Cl)cc3)C2=O)c(C)n1C | n | x
COc1cccc2c1Oc1ncccc1N(C(=O)Nc1ccc(F)c(Cl)c1)C2 | x | n
Cc1cc(C)nc(N2CCC(C(=O)NCc3ccccc3F)CC2)n1 | n | x
CCCN1CCOC(CC(=O)Nc2ccc([N+](=O)[O-])cc2)C1=O (stereo not drawn) | n | 28µM
CCCCn1c(N)c(N(CCOC)C(=O)c2cc(-c3ccccc3)nc3ccccc23)c(=O)[nH]c1=O | x | n
Cc1cccc(CS(=O)(=O)Cc2ccc(C(=O)NCc3cccs3)o2)c1 | n | 35.5µM
CN1CCN(C(=O)Nc2ccccc2CC[N+](=O)[O-])CC1 | n | 31.6µM
Cn1nnnc1Sc1ncnc2scc(-c3ccccc3C(F)(F)F)c12 | n | 3.98µM
CCOC(=O)[C@H]1[C@H]2COc3ccc(C)cc3[C@@H]2N2C(=O)CN(Cc3ccc(C)cc3)C(=O)[C@@]12C | n | n
Cc1cc(N2CCCC2)nc2ccc(NC(=S)NC(C)C)cc12 | n | 12.6µM

Bioassay records: PubChem, National Center for Advancing Translational Sciences (NCATS)
